VACV Venus inh: inhibitors of vaccinia virus (Venus reporter); hit rate 0.46% among 330,000; Potency, µM (titrated, usually from 36.5 µM), for the others: at the highest dose activity change, negative = inhibition, hits mostly inhibitors; AID 720580; Vaccinia virus Venus reporter expression, fluorescence; calls by dose curve; tested in A549 cells; further: potency means the concentration at half of the fitted maximal effect; nearly all actives have a fitted effect of over 30% in size
HCV inhibitor: blocks hepatitis C virus; hit rate 3.4% among 340,000; Huh7.5.1 HCVcc-Cre infection, luciferase reporter, 44 h; AID 651820; Potency, µM (doses to about 41.8 µM), inactives show at the highest dose activity change, negative = inhibition, actives largely listed as inhibitors; active means well fitted inhibition curve with a large enough effect; inconclusive means small, poorly fitted or top-dose-only effect, or another doubt; inactive means no such curve, though single readings can be large or run the other way; further: potency means the concentration at half of the fitted maximal effect
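HCVcc-Cre virus at an moi near 0.5 was added right after compound to cells cultured 4 h from seeding (1,000 cells/well). Luciferase activity was determined 44 h later, 15 min after substrate addition at RT.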
HCMV inh: inhibitors of human cytomegalovirus; HFF cells, HCMV-luciferase reporter, 72 h; hits give low values; activity change, negative = inhibition, % at 57.5 µM; hit rate 4.5% among 410,000; AID 1259415; in the data active means activity change below about -60%; inconclusive means no clear call, values can overlap the other calls; inactive means above about -39%
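Steps: HFFs plated, 16 h 37C; compounds added; HCMV-luciferase added to MOI 1 PFU/cell; 72 h 37C; OneGlo reagent, 5 min room temperature; luminescence read, normalized to controls.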
FMDV antiviral: blocks foot and mouth disease virus; FMDV antiviral cell-based qHTS; Potency, µM (series often up to 57.9 µM), for the others: at the highest dose activity change, negative = inhibition, actives largely listed as inhibitors; hit rate 1.2% among 410,000; calls by dose curve; tested in HEK293T cells; further: read-out not given here; potency means the concentration at half of the fitted maximal effect; nearly all actives have a fitted effect of over 45% in size
Vaccinia mCherry: inhibitors of vaccinia virus infection (mCherry reporter signal); hit rate 0.63% among 310,000; Potency, µM (series often up to 36.5 µM), without a hit: top-dose activity change, negative = inhibition, usual class: inhibitors; Vaccinia virus mCherry reporter infection, fluorescence; calls by dose curve; tested in A549 cells; further: potency means the concentration at half of the fitted maximal effect; nearly all actives have a fitted effect of over 35% in size
* hit, by the source's call. In the library only some 7.3% were active in any assay of this set; here they are far more common. On the % scale 0 is the no-effect control and ±100 the full control effect.

How did O=C(C[n+]1cccc(Cl)c1)c1ccc(F)cc1 do in these assays?
VACV Venus inh: -9%; Vaccinia mCherry: 17%

What do the screens show for `COc1ccc(CNC(=O)O[C@H]2CC[C@@]34CCCN3C(=O)CCC[C@H]4[C@H]2Cc2ccccc2)cc1`?
HCMV inh: 7

Results for CCCc1cc(=O)oc2cc(C)c3c(-c4ccccc4)coc3c12 ?
VACV Venus inh: -1%; HCMV inh: -19; FMDV antiviral: -27%; Vaccinia mCherry: -4%

Results for CCN1C/C(=C/c2ccc(OC)c(O)c2)C(=O)/C(=C/c2ccc(OC)c(O)c2)C1 ?
VACV Venus inh: inconclusive; HCV inhibitor: inconclusive; HCMV inh: -103*; FMDV antiviral: -21%; Vaccinia mCherry: inconclusive

Results for CN(C)c1ccc(/C=C/c2c([N+](=O)[O-])c(=O)n(C)c(=O)n2C)cc1 ?
HCV inhibitor: -1%; HCMV inh: -12; FMDV antiviral: 10%

What do the screens show for `O=C1C2C3C=CC(CC3)C2C(=O)N1c1ccccc1` (stereo unspecified)?
HCV inhibitor: 10%; HCMV inh: -15; FMDV antiviral: -6%

How did O=C(NCCCN1CCOCC1)c1cnn(-c2ncc3c(n2)-c2ccccc2CC3)c1C1CC1 do in these assays?
VACV Venus inh: -11%; FMDV antiviral: -6%; Vaccinia mCherry: -29%

What do the screens show for `Cc1c(C(=O)NCc2ccc(Cl)c(Cl)c2)sc(=O)n1Cc1ccc(C(=O)N(C)C)cc1`?
VACV Venus inh: -13%; HCMV inh: -69*; FMDV antiviral: inconclusive; Vaccinia mCherry: 12%

How did Cc1cccc(CN2CCN(CC(=O)Nc3c(C)cccc3C)S2(=O)=O)c1 do in these assays?
VACV Venus inh: 3%; HCMV inh: 0; FMDV antiviral: -14%; Vaccinia mCherry: -9%

What do the screens show for `C/C(=N\NC(=S)NCc1ccccc1)c1ccc2ccccc2c1OC(F)F`?
HCV inhibitor: 13µM*; HCMV inh: 0; FMDV antiviral: 4%

How did CCN(CC)S(=O)(=O)c1ccc(NC(=O)c2ccc(OCC3CCCO3)cc2)cc1 (stereo unspecified) do in these assays?
HCV inhibitor: 6.3µM*; HCMV inh: -90*; FMDV antiviral: 28µM*

What do the screens show for `O=C(C[n+]1cccc(Br)c1)c1cccc([N+](=O)[O-])c1`?
VACV Venus inh: 2%; Vaccinia mCherry: -7%

How did Cc1ccc2c(c1)C(=O)OC(C(=O)Nc1ccc(C(=O)O)cc1)C2 (stereo unspecified) do in these assays?
VACV Venus inh: 2%; HCMV inh: -7; FMDV antiviral: inconclusive; Vaccinia mCherry: -2%

Results for CC(=O)NNC(=O)c1[nH]c2ccc(Br)cc2c1-c1ccccc1 ?
HCV inhibitor: 3%; HCMV inh: -32; FMDV antiviral: 7%

What do the screens show for `CCOC(=O)CC1(C)Oc2cc(Cl)ccc2N1S(=O)(=O)c1ccc(C)cc1` (stereo unspecified)?
VACV Venus inh: -19%; HCMV inh: -70*; FMDV antiviral: -27%; Vaccinia mCherry: inconclusive

What do the screens show for `Cc1nc(C)c(C(=O)Nc2ccc(Oc3ccccc3)cc2)o1`?
VACV Venus inh: -18%; HCV inhibitor: inconclusive; HCMV inh: -89*; FMDV antiviral: -30%; Vaccinia mCherry: -4%

What do the screens show for `COc1ccc(/C=C2\CCC(C3CCCC3)C2=O)cc1` (stereo unspecified)?
VACV Venus inh: -2%; HCV inhibitor: 18%; HCMV inh: -10; FMDV antiviral: -4%; Vaccinia mCherry: -1%

What do the screens show for `ClC(Cl)c1nnc(-c2ccccc2)c(-c2c[nH]c3ccccc23)n1`?
VACV Venus inh: inconclusive; HCV inhibitor: inconclusive; HCMV inh: -86*; FMDV antiviral: -20%; Vaccinia mCherry: inconclusive

Results for CCN(c1ccccc1)S(=O)(=O)c1ccc(C(=O)Nc2ccncc2)cc1 ?
VACV Venus inh: -24%; HCV inhibitor: inconclusive; HCMV inh: -25; FMDV antiviral: 25µM*; Vaccinia mCherry: -11%

Results for NNC(=O)c1[nH]c2ccc(Cl)cc2c1-c1ccccc1 ?
VACV Venus inh: inconclusive; HCV inhibitor: -12%; HCMV inh: -97*; FMDV antiviral: -5%; Vaccinia mCherry: -27%

How did CCN(CC)CCCNC(=O)c1ccc2c(c1)N(Cc1c(F)cccc1Cl)C(=O)c1ccccc1S2 do in these assays?
VACV Venus inh: inconclusive; HCMV inh: -98*; FMDV antiviral: -15%; Vaccinia mCherry: -5%

What do the screens show for `CS(=O)(=O)N1CC(=O)N2[C@@H](CO)[C@H](c3ccc(Br)cc3)[C@@H]2C1`?
HCMV inh: 9

What do the screens show for `Cc1ccc(N(Cc2ccccc2)C(=O)c2ccc(S(=O)(=O)N3CCOCC3)cc2)cc1`?
VACV Venus inh: -14%; HCV inhibitor: -7%; HCMV inh: inconclusive; FMDV antiviral: 55%; Vaccinia mCherry: -5%

How did Cc1ccc(S(=O)(=O)C2CCN(c3nc(-c4cccs4)nc4ccccc34)CC2)cc1 do in these assays?
VACV Venus inh: -7%; Vaccinia mCherry: -10%

What do the screens show for `CCOc1ccc(CCNC(=O)c2cnc3sc(N4CCCCCC4)nn3c2=O)cc1`?
VACV Venus inh: inconclusive; HCMV inh: 21; FMDV antiviral: inconclusive; Vaccinia mCherry: -8%

Results for CCc1noc(C)c1C(=O)Nc1nc(-c2cccs2)cs1 ?
VACV Venus inh: -7%; HCV inhibitor: -12%; HCMV inh: -11; FMDV antiviral: -14%; Vaccinia mCherry: inactive

Results for CC(C)Nc1ncnc2c1ncn2[C@H]1CN(Cc2ccc(-c3ccccc3)cc2)C[C@@H](CO)O1 ?
VACV Venus inh: -23%; HCMV inh: -66*; FMDV antiviral: inconclusive; Vaccinia mCherry: 16%

How did Fc1ccc(-n2nnnc2-c2cnc(-c3cccs3)nc2C(F)(F)F)cc1 do in these assays?
HCV inhibitor: 10µM*; HCMV inh: -86*; FMDV antiviral: 16µM*

Results for NS(=O)(=O)c1ccc(CCNCc2cc(Cl)ccc2OCc2ccccc2)cc1 ?
VACV Venus inh: -19%; HCV inhibitor: 22µM*; HCMV inh: -67*; FMDV antiviral: inconclusive; Vaccinia mCherry: -27%

What do the screens show for `C/C(=N\Nc1nc(N2CCCCC2)nc(N2CCOCC2)n1)c1cccs1`?
VACV Venus inh: -6%; HCV inhibitor: 10µM*; HCMV inh: -26; FMDV antiviral: -11%; Vaccinia mCherry: -5%

How did COc1ccc(OC)c(Nc2nc(NCc3ccco3)c3ccccc3n2)c1 do in these assays?
VACV Venus inh: -23%; HCV inhibitor: 11µM*; HCMV inh: inconclusive; FMDV antiviral: inconclusive; Vaccinia mCherry: -22%

What do the screens show for `CS(=O)(=O)c1ccc(C(=O)Nc2ccc(N3CCOCC3)cc2)c(Cl)c1`?
VACV Venus inh: -6%; HCV inhibitor: -16%; HCMV inh: -34; FMDV antiviral: 13%; Vaccinia mCherry: -10%

What do the screens show for `CCOc1ccc(C2C(C(=O)Nc3ccccc3)=C(C)N=c3s/c(=C/c4cccc(OCC(=O)O)c4)c(=O)n32)cc1` (stereo unspecified)?
VACV Venus inh: 6%; HCV inhibitor: 0%; HCMV inh: -17; FMDV antiviral: -3%; Vaccinia mCherry: -6%
